# Test results: publication PMC4336329 (PLoS ONE, 2015)
# In all, about 310,000 compounds went through this assay and about 14,000 (4.5%) showed an effect of 50% or more. Effects have a minus sign here. This excerpt belongs to a sample that is enriched for strong results.
# Target: human ether-à-go-go-related gene (hERG) potassium channel (human, UniProt Q12809)
# Assay: primary screen, population patch clamp on CHO cells stably expressing hERG; higher = less effect of the substance
# 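Also: peak tail current of the secondary pulse compared with the same well before compound.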
# Sequence of human ether-à-go-go-related gene (hERG) potassium channel (Q12809 whole entry, looked up): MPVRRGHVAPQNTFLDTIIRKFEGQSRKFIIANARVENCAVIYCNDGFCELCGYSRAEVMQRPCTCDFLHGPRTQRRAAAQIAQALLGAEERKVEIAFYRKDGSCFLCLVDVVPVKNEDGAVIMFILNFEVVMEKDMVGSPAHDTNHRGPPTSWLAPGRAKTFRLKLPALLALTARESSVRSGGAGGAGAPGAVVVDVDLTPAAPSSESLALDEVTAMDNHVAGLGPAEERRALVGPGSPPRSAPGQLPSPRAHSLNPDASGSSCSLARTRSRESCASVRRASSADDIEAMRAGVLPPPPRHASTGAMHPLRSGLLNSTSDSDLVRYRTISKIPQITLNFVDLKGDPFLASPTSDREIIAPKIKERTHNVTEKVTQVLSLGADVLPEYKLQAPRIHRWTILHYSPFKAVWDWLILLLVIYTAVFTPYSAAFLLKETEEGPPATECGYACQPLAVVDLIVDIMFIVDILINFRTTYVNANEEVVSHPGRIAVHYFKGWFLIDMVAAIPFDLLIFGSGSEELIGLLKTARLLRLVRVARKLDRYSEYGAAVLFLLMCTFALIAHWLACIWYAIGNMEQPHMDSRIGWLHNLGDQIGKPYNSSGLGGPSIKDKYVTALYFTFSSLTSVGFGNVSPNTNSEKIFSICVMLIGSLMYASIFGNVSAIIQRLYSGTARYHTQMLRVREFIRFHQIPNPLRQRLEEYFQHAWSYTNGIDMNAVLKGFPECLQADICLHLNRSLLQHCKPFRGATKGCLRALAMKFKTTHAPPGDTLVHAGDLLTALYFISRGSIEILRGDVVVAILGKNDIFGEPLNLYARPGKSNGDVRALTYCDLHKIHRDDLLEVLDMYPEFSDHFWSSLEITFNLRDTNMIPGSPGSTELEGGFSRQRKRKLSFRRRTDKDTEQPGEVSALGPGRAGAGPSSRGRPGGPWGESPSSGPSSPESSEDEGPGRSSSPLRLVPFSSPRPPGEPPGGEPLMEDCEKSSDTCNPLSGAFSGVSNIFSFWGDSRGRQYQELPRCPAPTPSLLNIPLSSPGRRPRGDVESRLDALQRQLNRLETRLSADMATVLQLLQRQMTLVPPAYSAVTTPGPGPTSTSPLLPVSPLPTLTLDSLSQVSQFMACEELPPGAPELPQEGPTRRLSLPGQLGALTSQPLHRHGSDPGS
row,Structure (SMILES),"hERG current change (%, negative = inhibition) at 10uM"
1,O=C(NCC(=O)N1CCCCCC1)c1ccc(Br)cc1,-7.84%
2,O=C(N/N=C/c1cc([N+](=O)[O-])ccc1O)c1cc(-c2ccccc2)nc2ccccc12,12.3%
3,CN(CCCNC(=O)CCC(=O)N1CCOc2ccc(Cl)cc21)Cc1ccccc1,-64.1%
4,CCn1c(C(=O)N2CCC(C(=O)N3CCN(c4ccccn4)CC3)CC2)cc2sccc21,-60.5%
5,N#Cc1ccc(Cn2cc(C=O)c3ccccc32)cc1,-80.8%
6,O=C(NCc1cccnc1)C1CC(=O)N(c2ccc(F)cc2)C1 (stereo not shown),-15.1%
7,CNC(=O)c1[nH]cnc1C(=O)Nc1ccc(OC)cc1,20.8%
8,COCCCNc1ccnc2c(Cl)cccc12,-58.5%
9,CCOc1ccc(C(=O)NN2C(=O)C3C4C=CC(O4)C3C2=O)cc1 (stereo not shown),-14%
10,CC(=O)N(Cc1cccnc1)Cc1cc2ccccc2[nH]c1=O,3.63%
11,OCCOCCn1c(C(CO)Nc2nc(-c3ccccc3Br)cs2)nc2ccccc21 (stereo not shown),-72%
12,Cc1ccc(-c2cc(C(F)(F)F)n3nc(C(=O)N4CCN5CCCC5C4)cc3n2)cc1 (stereo not shown),-48.3%
13,CC1(C)CC(=O)N(CC(=O)O)c2ccccc2S1(=O)=O,3.52%
14,O=C(Nc1cnn(Cc2ccc(F)cc2)c1)C(c1ccccc1)c1ccccc1,-30.1%
15,COc1cnc(-c2ccccn2)nc1Oc1ccc(Cl)cc1,-0.157%
16,Cn1cc(C2=C(c3ccc(Cl)cc3Cl)C(=O)NC2=O)c2ccccc21,33%
17,CC1(C)CC(=O)C2=C(C1)c1c(ccc3ccccc13)NC2c1ccco1 (stereo not shown),14.1%
18,COC(=O)c1ccc(CN2CCC(CO)(CCOc3ccccc3)CC2)cc1,-80.1%
19,Cc1cc(C(=O)N2CCN(c3ccc([N+](=O)[O-])cc3)CC2)c(C)o1,-73.5%
20,CCOc1cc(/C=C2/NC(=O)N(CC(=O)OC)C2=O)ccc1O,3.71%
21,Cl.OC(COCc1ccccc1)CN1CCCC1 (stereo not shown),-6.03%
22,CCOc1ccccc1NC(=O)C1CCN(c2ccc(S(=O)(=O)N3CCCC3)cc2)CC1,-6.65%

row,Structure (SMILES),"hERG current change (%, negative = inhibition) at 10uM"
1,O=C(CN1CCN(CC(=O)c2ccc(F)cc2)CC1)Nc1ccccc1Cl,-68.9%
2,CCOC(=O)C1(CCOc2ccccc2)CCN(Cc2cccc3c2OCO3)CC1,-64.6%
3,O=C(CNC(=O)c1cccc(Br)c1)N/N=C/c1ccc[nH]1,22.5%
4,Cc1ccc(NC(=O)CSc2nnc(-c3cccs3)n2Cc2ccco2)cc1,-61.6%
5,CC(=O)Nc1ccc(NC(=O)c2ccc(-c3ccc([N+](=O)[O-])cc3)o2)cc1,-14.5%
6,Cn1c(=O)c2c(nc(CN3CCc4ccccc4C3)n2Cc2cccc(Cl)c2)n(C)c1=O,-53.9%
7,O=c1cc(CN2CCN(C/C=C/c3ccccc3)CC2)c2cc(O)c(-c3ccccc3)cc2o1,11.6%
8,Cc1ncc(CN2CCN(CCC(C)C)C(CCO)C2)s1 (stereo not shown),-20.1%
9,COc1ccc(CCNC(=O)CN2C(=O)COc3ccc(S(=O)(=O)N4CCOCC4)cc32)c(OC)c1,-28.1%
10,COC(C(=O)Nc1cccc([N+](=O)[O-])c1)c1ccccc1 (stereo not shown),1.56%
11,COc1cccc(C2C(=O)N(C3CCCCC3)CC(=O)N2Cc2ccc(F)cc2)c1 (stereo not shown),-43.8%
12,COc1ccccc1N1C(=O)c2cccc3c(N(C)CCO)ccc(c23)C1=O,5.75%
13,Cc1ccc(-c2ccc(=O)n(CC(=O)NCCN3C(C)CCCC3C)n2)cc1 (stereo not shown),0.00388%
14,O=C(C[n+]1ccccc1)Nc1c(Cl)cc(Cl)cc1Cl.[Cl-],13.1%
15,CCOc1ccc(C(C)NC(=O)c2ccccc2OCc2c(C)noc2C)cc1OCC (stereo not shown),-23.8%
16,COc1ccc(NC(C)=O)cc1NC(=O)CN1CCN(S(=O)(=O)c2ccc(C(C)C)cc2)CC1,-9.86%
17,S=C(c1c[nH]c2ccccc12)N1CCCC1,9.74%
18,CC1CCN(CC(=O)c2cccc(C(F)(F)F)c2)CC1.O=C(O)C(=O)O,7.63%
19,CC(C)(C)NC(=O)CN1CCCN(C(=O)c2cccc(S(=O)(=O)N3CCc4ccccc43)c2)CC1,-7.51%
20,CC(C)CCN(C(=O)C1CSC2(C)CCC(=O)N12)c1c(N)n(Cc2ccccc2)c(=O)[nH]c1=O (stereo not shown),6.21%
21,COC(=O)CN1C(c2cccc(Cl)c2)=Nc2ccc(Cl)cc2C1c1ccccc1 (stereo not shown),1.61%
